Laboratory results from PubChem BioAssay.
Values joined by “and” are separate entries in the source; they are usually repeats but may differ in a detail not shown here. Identical values can stand only once. Inconclusive results are not listed. Active and inactive are the calls of the source. Unless noted, cut-off not given; nearly all actives show AC50 up to about 30 µM.

Assays:
[1] = Wnt pathway potentiators raising nuclear beta-catenin – imaging, WNT3A-conditioned medium, mouse C2C12, NPC library, primary screen (AID 1117326; in the data active means nuclear beta-catenin stimulation mostly above about 4.2%, no sharp cut-off; inactive means mostly below about 10%); conditions: stronger effect = higher value
[2] = stimulators of insulin release from INS-1E, primary screen, cell-based, 5 mM glucose, NPC library (AID 1117329;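 active means compound raises insulin release from rat beta cells at 5 mM glucose, no numeric limit stated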); conditions: rat INS-1E insulin secretion, at 10 µM, stronger effect = higher value
[3] = growth inhibition of GSK3B-pretreated HCT116 cells – cell-based, CellTiter-Glo, 0.2 to 20 µM (AID 1117336;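 active means compounds lowering colon cancer cell viability after pretreatment blocking the GSK3B kinase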); conditions: HCT116 viability after GSK3B inhibitor, at 20 µM, stronger effect = higher value
[4] = inhibition of endothelial tube formation, primary screen, imaging, VEGF stimulated, CD31 staining, tube area, NPC library (AID 1117340;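 active means compound that reduces growth-factor-driven endothelial tube area in a mixed cell culture, no cutoff stated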); conditions: VEGF-stimulated ADSC/ECFC co-culture, at 10 µM, stronger effect = higher value
[5] = GLP1 release stimulators, primary, NCI-H716, NPC library (AID 1117341;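 active means compound raises GLP1 secretion from the human gut endocrine cells, with no numeric limit stated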); conditions: NCI-H716 cells, at 10 µM, stronger effect = higher value
[6] = HCT116 colon cancer cell growth inhibition, primary screen, CellTiter-Glo luminescence, NPC library (AID 1117342;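 active means compounds that lower survival of HCT116 colon cancer cells in the luminescence readout, no numeric limit stated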); conditions: at 20 µM (top of the series)
[7] = reduced SW480 viability measured with CellTiter-Glo, NPC library, primary (AID 1117343;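 active means compounds that lower viability of the colon cancer cells in the luminescence readout, with no numeric limit stated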); conditions: CellTiter-Glo luminescence; at 20 µM (top of the series) unless noted
[8] = NPC library primary testing for decreased DLD-1 cell viability via CellTiter-Glo (AID 1117346;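 active means compounds that lower survival of DLD-1 colon cancer cells in the luminescence readout, no cutoff given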); conditions: DLD-1 viability, CellTiter-Glo luminescence; at 20 µM (top of the series)
[9] = viability loss in pontine glioma line – cell-based, JHH-DIPG-1, MIPE4.0, CellTiter-Glo, qHTS, dose response (AID 1347062; cut-off not given, nearly all actives have AC50 up to about 27 µM;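 on AC50: cells exposed to compound for two days before readout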); conditions: JHH-DIPG-1 viability, CellTiter-Glo ATP luminescence
[10] = viability loss in pontine glioma line – cell-based, SU-DIPG-IV, MIPE4.0, CellTiter-Glo, qHTS, dose response (AID 1347063); conditions: CellTiter-Glo ATP luminescence;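 further: compound exposure lasted 48 hours before the viability readout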
[11] = viability loss with induced miR-34 in A549 – imaging, A549 dox-inducible miR-34, nuclei and caspase counts, primary screen (AID 1347080;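 active means compounds whose cell count with miR-34 switched on is under 0.7 times the count with it off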); conditions: A549 miR-34 inducible, Hoechst nuclei count, 48 h
[12] = MELAS cybrid and Rieske KO viability enhancers – cell-based, MELAS cybrids, Rieske KO mouse fibroblasts, CellTiter-Glo, primary screen (AID 1508586;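 active means mean z-score across replicates of 1.96 or higher in either the MELAS or the Rieske mutant cell line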;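 further: z relative to plate mean and SD of compound and empty wells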); conditions: low glucose
[13] = growth inhibition of DIPG cells – cell-based, MIPE4.0 library, CellTiter-Glo luminescence, qHTS (AID 1347066); conditions: SU-DIPG-VI viability, CellTiter-Glo ATP luminescence;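 further: cells exposed to compound for 48 hours before readout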
[14] = growth inhibition of DIPG cells – cell-based, MIPE5.0 library, qHTS (AID 1347068; cut-off not given, nearly all actives have IC50 up to about 30 µM;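 on IC50: cells exposed to compound for 48 hours before viability readout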); conditions: SU-DIPG-XXV viability
[15] = JHH-DIPG-1 glioma cell viability, MIPE5.0 library, CellTiter-Glo luminescence, qHTS (AID 1347067; cut-off not given, nearly all actives have AC50 up to about 26 µM;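 further: cells exposed to compound for 48 hours before readout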); conditions: JHH-DIPG-1 glioma viability, CellTiter-Glo ATP luminescence
[16] = galactose survival enhancers in mitochondrial complex I cybrids – cell-based, galactose medium, ATP luminescence, primary screen (AID 1645843;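 active means z-score of at least 1.8 in each of two replicates, scored against plate mean and spread of sample wells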;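 further: positive z means more ATP and so rescue of galactose-driven cybrid death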); conditions: complex I mutant cybrid cells, 72 h, stronger effect = higher value
[17] = P. berghei load reduction in hepatocytes – cell-based, HepG2, luciferase luminescence, HepG2 viability, primary screen (AID 624349; in the data active means parasite load remaining mostly below about 12%, no sharp cut-off; inactive means mostly above about 10%;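 further: 100% = mean of DMSO negative control wells on the same plate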); conditions: P. berghei liver stage in HepG2, luciferase luminescence, concentration not given here; parasite load remaining: stronger effect = lower value; viability: measured here: HepG2 viability without parasites
[18] = viability loss in pontine glioma line – cell-based, SU-DIPG-XXV, MIPE5.0, CellTiter-Glo, qHTS, dose response (AID 1347065; cut-off not given, nearly all actives have AC50 up to about 26 µM;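 further: cells exposed to compound for 48 hours before ATP readout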); conditions: CellTiter-Glo ATP luminescence
[19] = stronger effect = lower value, cell number ratio, induced over uninduced
[20] = measured here: relative caspase fold change +Dox/-Dox
[21] = measured here: total cells with miR-34 induction, stronger effect = lower value
[22] = measured here: total cells without miR-34 induction
[23] = MELAS cybrid survival, CellTiter-Glo 48 h, stronger effect = higher value
[24] = Rieske KO mouse fibroblast survival, CellTiter-Glo 72 h

CCCCCCCCOc1ccccc1C(=O)Nc1ccc(C(=O)OCC[N+](C)(CC)CC)cc1
active: viability decrease [3] 99.7% | tube area decrease [4] 101% | inhibition of viability [6] 98.4% | viability decrease (inhibition) [7] 88.6% | viability decrease (inhibition) [8] 99% | AC50 [9] 23.5 µM | AC50 [10] 18.7 µM
7980: cell count [11, 21]
8740: cell count [11, 22]
0.694: fold change [11, 20]
inactive: nuclear beta-catenin stimulation ([1]; at 10 µM) 4.2% | insulin secretion stimulation [2] 15.7% | GLP1 secretion stimulation [5] -3.3% | fold change [11, 19] 0.913 | z-score [12, 23] -0.155
-0.0436: z-score [12, 24]
0.1%: nuclear beta-catenin stimulation ([1]; stimulation, at 2 µM)

CCCCCCOC(=O)NC(=N)c1ccc(NCc2nc3cc(C(=O)N(CCC(=O)OCC)c4ccccn4)ccc3n2C)cc1
active: viability decrease [3] 78.3% | inhibition of viability [6] 118% | viability decrease (inhibition) [7] 155% | viability decrease (inhibition) [8] 102% | AC50 [9] 26.4 µM | AC50 [13] 26.4 µM
inactive: nuclear beta-catenin stimulation ([1]; at 10 µM) 2.7% | insulin secretion stimulation [2] 0.9% | tube area decrease [4] -1.4% | GLP1 secretion stimulation [5] -2.6% | outcome [10] | outcome [14]
2.3%: nuclear beta-catenin stimulation ([1]; stimulation, at 2 µM)

CN(c1nccc(=O)[nH]1)C1CCN(c2nc3ccccc3n2Cc2ccc(F)cc2)CC1
inactive: nuclear beta-catenin stimulation ([1]; at 10 µM) -1.9% | insulin secretion stimulation [2] 4.3% | viability decrease [3] -6.8% | tube area decrease [4] 10.5% | GLP1 secretion stimulation [5] -3% | inhibition of viability [6] 26.2% | viability decrease (inhibition) [7] 9.6% | viability decrease (inhibition) [8] -5.1% | outcome [9] | outcome [10] | outcome [13] | z-score [12, 23] 0.306
-0.5%: nuclear beta-catenin stimulation ([1]; stimulation, at 2 µM)
0.258: z-score [12, 24]

Cc1c(C(=O)NN2CCCCC2)nn(-c2ccc(Cl)cc2Cl)c1-c1ccc(Cl)cc1
inactive: nuclear beta-catenin stimulation ([1]; at 10 µM) -0.4% | insulin secretion stimulation [2] 3% | GLP1 secretion stimulation [5] 1.2% | outcome [14] | fold change [11, 19] 0.783 and 0.989 | z-score [12, 23] -1.37 and -3.1 | z-score [16] -2.65
4800 and 7920: cell count [11, 21]
-0.1%: nuclear beta-catenin stimulation ([1]; stimulation, at 2 µM)
0.923 and 2.07: fold change [11, 20]
6120 and 8010: cell count [11, 22]
active: viability decrease [3] 109% | tube area decrease [4] 110% | inhibition of viability [6] 108% | viability decrease (inhibition) [7] 130% | viability decrease (inhibition) [8] 101% | AC50 [9] 16.6 µM | AC50 [10] 16.6 µM | AC50 [15] 18.6 µM
0.317 and -0.818: z-score [12, 24]

O=C(CS(=O)Cc1ccco1)NC/C=C\COc1cc(CN2CCCCC2)ccn1 (stereo unspecified)
-0.8%: nuclear beta-catenin stimulation ([1]; stimulation, at 2 µM)
inactive: nuclear beta-catenin stimulation ([1]; at 10 µM) -0.3% | insulin secretion stimulation [2] 4% | viability decrease [3] -4.8% | tube area decrease [4] 8% | GLP1 secretion stimulation [5] -0.5% | inhibition of viability [6] 2.2% | viability decrease (inhibition) [7] -8.8% | viability decrease (inhibition) [8] 6.7% | outcome [9] | outcome [10] | outcome [13]

COC(=O)C1=C(C)NC(C)=C(C(=O)OCCN2CCN(C(c3ccccc3)c3ccccc3)CC2)C1c1cccc([N+](=O)[O-])c1 (stereo unspecified)
100%: viability [17]
1.09 and 0.891 and 0.572: z-score [12, 24]
inactive: parasite load remaining [17] 20.2% | nuclear beta-catenin stimulation ([1]; at 10 µM) 7.1% | insulin secretion stimulation [2] -1.1% | GLP1 secretion stimulation [5] -1.8% | outcome [9] | outcome [10] | outcome [13] | z-score [12, 23] -0.211 and -0.214 and 0.218 | z-score [16] -1.36
1.4%: nuclear beta-catenin stimulation ([1]; stimulation, at 2 µM)
active: viability decrease [3] 52.2% | tube area decrease [4] 106% | inhibition of viability [6] 78.5% | viability decrease (inhibition) [7] 135% | viability decrease (inhibition) [8] 96.4% | AC50 [18] 5.9 µM | AC50 [15] 13.2 µM | IC50 [14] 8.33 µM
